Of roughly 7,900 targets only a part is listed; those with a hit were picked by preference. About 0.6% of all pairs of compound and target were hits. Values without a mark were called inactive.
Columns and labels:
Test in all cases: log2 fold change, soluble protein after heating vs DMSO (PISA); higher = thermal stabilisation; K562 cells, 10 uM, 30 min; active = over 0.2 and 3.5 SD of the protein, either way, in both replicates (recomputed)
[1] = compound: C1COCCN1CCN2C3=CC=CC=C3N=C2NC(=O)C4=CC(=CC=C4)[N+](=O)[O-] [IRAK-1-4 Inhibitor I]
Method in brief: (§1)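 K562 cells at 2×10^6 cells/mL were given 10 μM compound for 30 min. Aliquots then went through 3 min of heating across 48°C-58°C, were pooled, and were extracted in PBS with 0.5% NP-40 at 4°C, and the supernatant after 21,000xg for 90 min was quantified by TMTpro 16plex LC-MS/MS with channel sums equalised. Thermal stability relative to control samples, from duplicates, is given as log2 fold change.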

[2] = compound: C=CC(=O)N1CCC[C@@H](n2nc(-c3ccc(Oc4ccccc4)cc3)c3c(N)ncnc32)C1 [ibrutinib]
Method in brief: as §1

[3] = compound: CC(=O)c1cnc2ccc(-c3cc(Cl)c(O)c(Cl)c3)nc2c1N[C@H]1CC[C@H](CN(C)C)CC1
Method in brief: as §1

[4] = compound: CC(C)(C)Cn1c(N)nc2ccc(-c3[nH]c(C(C)(C)C)nc3-c3ccc(F)cc3)nc21 [ralimetinib]
Method in brief: as §1

[5] = compound: CC(C)(O)CC(=O)NCCn1ccc2ncnc(Nc3ccc(Oc4cccc(C(F)(F)F)c4)c(Cl)c3)c21
Method in brief: as §1

[6] = compound: CC(C)C1=C2N=C(C=C(N2N=C1)NCC3=CC=CC=C3)NCCCCCCN
Method in brief: as §1

[7] = compound: CC(C)C[C@@H](C=O)NC(=O)[C@H](CC(C)C)NC(=O)[C@H](CC(C)C)NC(=O)OCc1ccccc1
Method in brief: as §1

[8] = compound: CC(C)N(C[C@H]1O[C@@H](n2cnc3c(N)ncnc32)[C@H](O)[C@@H]1O)[C@H]1C[C@@H](CCc2nc3cc(C(C)(C)C)ccc3[nH]2)C1 [pinometostat]
Method in brief: as §1

[9] = compound: CC1=C(C(CC(=O)N1)C2=CC=C(C=C2)C(F)(F)F)C(=O)NC3=C(C=C4C(=C3)C=NN4)F
Method in brief: as §1

[10] = compound: CC1=C(C2=C(C=C1)C(=O)C3=CC=CC=C3N2CCCN)C
Method in brief: as §1

Sequence of UniProt P98171 (P98171 whole entry, looked up): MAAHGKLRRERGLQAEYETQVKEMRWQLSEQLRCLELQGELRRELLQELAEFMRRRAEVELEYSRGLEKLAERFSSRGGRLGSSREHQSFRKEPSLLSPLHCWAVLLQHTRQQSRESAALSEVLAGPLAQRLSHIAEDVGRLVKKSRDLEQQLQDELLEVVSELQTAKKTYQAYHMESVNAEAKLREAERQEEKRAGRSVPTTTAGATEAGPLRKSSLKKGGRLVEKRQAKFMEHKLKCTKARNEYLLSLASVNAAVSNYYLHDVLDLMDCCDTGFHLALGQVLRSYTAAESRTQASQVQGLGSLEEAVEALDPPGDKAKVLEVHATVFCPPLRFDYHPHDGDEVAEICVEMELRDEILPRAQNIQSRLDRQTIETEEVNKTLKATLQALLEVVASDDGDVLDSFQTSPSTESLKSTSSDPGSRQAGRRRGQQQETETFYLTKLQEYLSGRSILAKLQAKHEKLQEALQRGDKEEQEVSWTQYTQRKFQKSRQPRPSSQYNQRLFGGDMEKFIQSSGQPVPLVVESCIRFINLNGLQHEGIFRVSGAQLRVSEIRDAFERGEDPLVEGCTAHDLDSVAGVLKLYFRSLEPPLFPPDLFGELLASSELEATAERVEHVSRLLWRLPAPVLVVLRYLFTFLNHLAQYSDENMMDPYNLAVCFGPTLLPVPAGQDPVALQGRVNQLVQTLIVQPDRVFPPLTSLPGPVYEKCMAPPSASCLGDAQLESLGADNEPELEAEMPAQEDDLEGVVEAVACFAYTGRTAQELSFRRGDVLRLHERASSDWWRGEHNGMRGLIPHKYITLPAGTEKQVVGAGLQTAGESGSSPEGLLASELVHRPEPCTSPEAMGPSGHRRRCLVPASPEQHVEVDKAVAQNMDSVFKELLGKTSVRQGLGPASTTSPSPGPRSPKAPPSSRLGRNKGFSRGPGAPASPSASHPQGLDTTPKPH
Sequence of UniProt P35611 (P35611 whole entry, looked up): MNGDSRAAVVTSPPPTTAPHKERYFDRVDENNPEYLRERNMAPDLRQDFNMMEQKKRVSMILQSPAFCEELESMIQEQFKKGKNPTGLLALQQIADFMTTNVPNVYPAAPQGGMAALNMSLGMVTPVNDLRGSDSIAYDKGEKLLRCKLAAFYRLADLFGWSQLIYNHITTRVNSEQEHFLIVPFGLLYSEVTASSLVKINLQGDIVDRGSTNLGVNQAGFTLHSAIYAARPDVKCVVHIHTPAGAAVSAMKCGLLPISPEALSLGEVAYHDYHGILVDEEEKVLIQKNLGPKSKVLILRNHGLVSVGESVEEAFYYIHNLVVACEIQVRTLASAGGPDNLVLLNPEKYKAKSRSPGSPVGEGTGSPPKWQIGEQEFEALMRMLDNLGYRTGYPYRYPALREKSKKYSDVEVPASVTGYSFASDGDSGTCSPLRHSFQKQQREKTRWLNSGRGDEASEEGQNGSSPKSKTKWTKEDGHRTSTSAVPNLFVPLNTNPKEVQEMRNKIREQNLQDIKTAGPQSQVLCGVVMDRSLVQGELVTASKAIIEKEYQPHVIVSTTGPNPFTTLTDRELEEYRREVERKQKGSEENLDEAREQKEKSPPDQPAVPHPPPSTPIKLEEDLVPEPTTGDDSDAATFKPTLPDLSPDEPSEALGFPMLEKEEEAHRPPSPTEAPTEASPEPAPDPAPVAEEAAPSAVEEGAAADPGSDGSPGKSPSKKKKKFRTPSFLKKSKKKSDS
Sequence of UniProt Q562R1 (Q562R1 whole entry, looked up): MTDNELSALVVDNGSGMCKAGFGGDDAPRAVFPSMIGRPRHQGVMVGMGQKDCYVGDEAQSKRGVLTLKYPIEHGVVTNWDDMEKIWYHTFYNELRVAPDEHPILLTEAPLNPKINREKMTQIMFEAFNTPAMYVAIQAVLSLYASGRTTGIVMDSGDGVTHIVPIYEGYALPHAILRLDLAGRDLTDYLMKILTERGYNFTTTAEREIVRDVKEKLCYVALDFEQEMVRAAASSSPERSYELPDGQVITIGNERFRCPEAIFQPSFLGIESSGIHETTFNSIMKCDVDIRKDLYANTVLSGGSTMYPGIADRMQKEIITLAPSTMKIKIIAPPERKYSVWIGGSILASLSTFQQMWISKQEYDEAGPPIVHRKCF
Sequence of UniProt Q04771 (Q04771 whole entry, looked up): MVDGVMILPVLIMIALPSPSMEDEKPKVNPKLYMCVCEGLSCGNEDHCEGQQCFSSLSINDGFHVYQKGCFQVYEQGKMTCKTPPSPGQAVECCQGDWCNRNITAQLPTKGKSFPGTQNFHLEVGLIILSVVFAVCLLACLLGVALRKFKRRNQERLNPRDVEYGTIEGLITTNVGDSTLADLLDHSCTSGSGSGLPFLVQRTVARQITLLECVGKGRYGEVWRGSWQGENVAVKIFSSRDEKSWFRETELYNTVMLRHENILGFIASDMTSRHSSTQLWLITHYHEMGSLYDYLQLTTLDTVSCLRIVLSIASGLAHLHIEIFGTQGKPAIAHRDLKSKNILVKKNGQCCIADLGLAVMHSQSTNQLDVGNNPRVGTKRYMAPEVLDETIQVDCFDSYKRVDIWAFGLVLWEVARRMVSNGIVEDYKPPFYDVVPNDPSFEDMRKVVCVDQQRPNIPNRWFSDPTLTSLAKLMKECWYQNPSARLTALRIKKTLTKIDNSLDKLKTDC
Sequence of UniProt P05091 (P05091 whole entry, looked up): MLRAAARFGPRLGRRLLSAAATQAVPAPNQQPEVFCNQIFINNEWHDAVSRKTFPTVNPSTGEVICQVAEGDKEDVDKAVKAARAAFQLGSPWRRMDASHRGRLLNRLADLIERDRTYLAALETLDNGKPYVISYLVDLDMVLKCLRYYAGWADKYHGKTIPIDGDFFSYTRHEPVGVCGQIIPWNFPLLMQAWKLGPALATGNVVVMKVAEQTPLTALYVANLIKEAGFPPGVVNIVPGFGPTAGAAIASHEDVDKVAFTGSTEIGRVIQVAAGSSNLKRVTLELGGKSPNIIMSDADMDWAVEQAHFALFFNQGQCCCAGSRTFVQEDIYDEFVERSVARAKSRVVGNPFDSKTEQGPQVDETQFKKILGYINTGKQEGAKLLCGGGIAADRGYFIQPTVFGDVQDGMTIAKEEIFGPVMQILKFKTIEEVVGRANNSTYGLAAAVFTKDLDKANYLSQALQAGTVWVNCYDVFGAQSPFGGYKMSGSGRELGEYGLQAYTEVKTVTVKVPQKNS
Sequence of UniProt Q4L235 (Q4L235 whole entry, looked up): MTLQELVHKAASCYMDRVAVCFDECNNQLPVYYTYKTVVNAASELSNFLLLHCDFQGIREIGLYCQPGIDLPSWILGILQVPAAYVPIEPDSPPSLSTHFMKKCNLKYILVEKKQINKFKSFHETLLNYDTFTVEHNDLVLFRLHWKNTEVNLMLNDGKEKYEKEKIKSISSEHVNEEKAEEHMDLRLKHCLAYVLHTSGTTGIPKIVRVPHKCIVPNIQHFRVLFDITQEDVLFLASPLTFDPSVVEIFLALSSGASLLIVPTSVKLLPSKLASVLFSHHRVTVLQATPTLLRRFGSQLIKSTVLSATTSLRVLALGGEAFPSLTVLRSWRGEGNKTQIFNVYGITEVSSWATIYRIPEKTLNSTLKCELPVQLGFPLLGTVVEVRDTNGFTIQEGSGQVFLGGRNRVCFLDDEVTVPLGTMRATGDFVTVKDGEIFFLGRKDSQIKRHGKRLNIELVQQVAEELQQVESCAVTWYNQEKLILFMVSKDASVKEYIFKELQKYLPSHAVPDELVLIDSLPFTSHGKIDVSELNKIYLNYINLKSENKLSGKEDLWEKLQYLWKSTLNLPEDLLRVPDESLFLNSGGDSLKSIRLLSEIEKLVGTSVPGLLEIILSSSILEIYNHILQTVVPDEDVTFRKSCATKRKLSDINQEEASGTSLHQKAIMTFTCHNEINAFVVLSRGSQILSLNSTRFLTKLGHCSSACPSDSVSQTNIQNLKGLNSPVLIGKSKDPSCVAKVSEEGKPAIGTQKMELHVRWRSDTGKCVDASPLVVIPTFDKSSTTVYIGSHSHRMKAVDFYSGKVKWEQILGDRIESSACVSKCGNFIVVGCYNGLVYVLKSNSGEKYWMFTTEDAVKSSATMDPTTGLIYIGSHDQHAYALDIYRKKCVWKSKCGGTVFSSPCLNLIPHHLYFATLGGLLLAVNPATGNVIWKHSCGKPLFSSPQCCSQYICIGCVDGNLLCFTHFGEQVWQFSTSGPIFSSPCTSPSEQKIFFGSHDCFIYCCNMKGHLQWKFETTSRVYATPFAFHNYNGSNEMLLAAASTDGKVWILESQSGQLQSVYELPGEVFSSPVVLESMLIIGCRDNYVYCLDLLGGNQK
Sequence of UniProt Q8IUR7 (Q8IUR7 whole entry, looked up): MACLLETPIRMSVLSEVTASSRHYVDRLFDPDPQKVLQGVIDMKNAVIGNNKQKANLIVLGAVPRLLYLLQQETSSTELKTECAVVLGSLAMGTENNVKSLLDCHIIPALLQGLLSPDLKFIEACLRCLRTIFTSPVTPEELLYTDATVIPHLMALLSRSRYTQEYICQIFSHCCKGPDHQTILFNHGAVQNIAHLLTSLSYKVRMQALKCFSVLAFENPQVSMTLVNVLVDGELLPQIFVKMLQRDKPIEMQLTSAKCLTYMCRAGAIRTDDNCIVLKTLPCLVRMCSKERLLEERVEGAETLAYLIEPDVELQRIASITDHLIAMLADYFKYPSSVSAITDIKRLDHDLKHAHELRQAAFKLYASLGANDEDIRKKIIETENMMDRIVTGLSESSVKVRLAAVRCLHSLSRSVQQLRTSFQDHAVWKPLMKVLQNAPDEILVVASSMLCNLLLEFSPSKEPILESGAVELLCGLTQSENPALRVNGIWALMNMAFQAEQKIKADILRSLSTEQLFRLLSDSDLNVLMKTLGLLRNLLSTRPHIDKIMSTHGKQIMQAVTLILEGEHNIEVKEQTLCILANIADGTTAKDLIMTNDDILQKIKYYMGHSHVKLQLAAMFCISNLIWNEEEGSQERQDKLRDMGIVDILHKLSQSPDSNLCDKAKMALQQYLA
Sequence of UniProt P55008 (P55008 whole entry, looked up): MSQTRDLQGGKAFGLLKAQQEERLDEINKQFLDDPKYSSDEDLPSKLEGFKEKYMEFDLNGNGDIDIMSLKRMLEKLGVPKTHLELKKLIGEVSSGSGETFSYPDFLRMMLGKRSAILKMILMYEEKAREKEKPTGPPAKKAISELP

Target	log2 fold change [1]	log2 fold change [2]	log2 fold change [3]	log2 fold change [4]	log2 fold change [5]	log2 fold change [6]	log2 fold change [7]	log2 fold change [8]	log2 fold change [9]	log2 fold change [10]
ANP32E (UniProt Q9BTT0)	0.016	0.019	-0.128	-0.035	-0.067	-0.181	-0.036	0.028	0.082	-0.214
ARHGAP25 isoform 4 (UniProt P42331)		-0.064	-0.16		-0.465	-0.961 (active)			-0.418	0.066
ARRDC1 (UniProt Q8N5I2)		0.062		0.076	0.102	-0.07	0.094		-0.075	0.045
BRAF, A0A2R8Y8E0	0.055		0.156	0.059		-0.188	0.067	-0.04	0.149	0.078
BAIAP2 isoform 4 (UniProt Q9UQB8)										0.053
BAP18 isoform 3 (UniProt Q8IXM2)						0.074				-0.183
ARFIP1 isoform 2 (UniProt P53367)	-0.051	-0.055			-0.186	-0.048		0.043	0.029	
ADD1 isoform 4 (UniProt P35611)	-0.21	0.029			-0.117			0.122		
ATF1 (UniProt P18846)		-0.02	-0.02		-0.07	0.081			-0.04	-0.127
ANGEL1 (UniProt Q9UNK9)	-0.042	0.062		0.332			0.207	-0.019		0.074
AASDH (UniProt Q4L235)	0.037	-0.308		-0.011	-0.15	-0.107	-0.066	0.038	-0.017	-0.184
AIF1 (UniProt P55008)		0.012	0.028	-0.112	0.035	-0.033	0.07			
ALDH2 isoform 2 (UniProt P05091)		-0.1	-0.133	-0.18	0.029		0.063			0.087
BTBD6 (UniProt Q96KE9)		0.136	0.145	0.201	-0.008	0.296	0.025		0.068	0.005
ADD3 isoform 2 (UniProt Q9UEY8)	0.008		-0.433	-0.015	0.005		0.009	0.108		-0.063
BRD2 isoform 2 (UniProt P25440)	0.091	-0.164	-0.63			0.042		0.038		-0.117
ARL4A (UniProt P40617)		0.143	-0.295							
BRD4 (UniProt O60885)		-0.018	-0.254	-0.174	-0.011	0.094	-0.035		0.047	0.101
ATP6V0A1 (UniProt Q93050)		0.047								

Target	log2 fold change [1]	log2 fold change [2]	log2 fold change [3]	log2 fold change [4]	log2 fold change [5]	log2 fold change [6]	log2 fold change [7]	log2 fold change [8]	log2 fold change [9]	log2 fold change [10]
ALDH9A1 (UniProt P49189)		-0.008	-0.024	-0.077	0	-0.27	0.185		-0.056	-0.035
ACTBL2 (UniProt Q562R1)		0	-0.156	0.351	0.132	0.372	0.195		0.406	
ARMC8 isoform 6 (UniProt Q8IUR7)		0.016	0.038			0.053			-0.024	
AKNA (UniProt Q7Z591)						-0.659 (active)				
ASS1 (UniProt P00966)		0.05	-0.155	-0.022	-0.064	-0.122	0.006		-0.071	-0.021
AP2S1 (UniProt M0QZ21)										0.139
APAF1 (UniProt O14727)	0.001		-0.153	-0.07	-0.08	-0.156	0.135	0.066	0.047	
BRMS1 (UniProt Q9HCU9)			0.055		-0.002					-0.014
BRAF (UniProt P15056)	-0.025	0.002		0.019		-0.044	-0.031	0.047	0.003	0.056
AUNIP isoform 2 (UniProt Q9H7T9)			-0.219			-0.134				-0.141
ADPRH (UniProt P54922)	0.056	0.001		-0.003	-0.084	0.107	-0.033	0.021	-0.032	0.037
BSCL2 isoform 4 (UniProt Q96G97)		0.069	-0.109		0.003	-0.219			-0.122	0.023
ARHGAP4 isoform 2 (UniProt P98171)		0.026	-0.051	0.161		-0.067	-0.005		-0.179	0.062
ACTR3B (UniProt Q9P1U1)	-0.04			-0.071		0.181	0.056	-0.081	-0.015	-0.016
ACVR1 (UniProt Q04771)			0.873 (active)		-0.158	0.06				0.127
AZI2 (UniProt Q9H6S1)		0.046		-0.241		-0.126	-0.09		-0.018	0.022
ADD2 isoform 9 (UniProt P35612)		-0.098		0.145			-0.103			
ACSL6 isoform 1 (UniProt Q9UKU0)		0.043		-0.001	0.222	-0.21	0.027		-0.109	0.012

Reference: the supplement of paper PMC10849652
